Results published in PubChem BioAssay (NCI).
About 83,000 compounds went through this panel and 20% of them were active in at least one assay; those are over-represented in the sample as a whole.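 Each cell line was grown in a 96-well plate and treated with one concentration of compound for 48 hours. Values below 10 were considered active.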 Calls of active or inactive are those of the source.

Each molecule was assayed on MDA-MB-468 breast (assay: NCI-60 one-dose screen, 48 h (100 = growth as untreated, 0 = no growth, -100 = all killed)). Details: 10 µM unless noted.
Cc1ccc([N+](=O)[O-])c(C)n1 was tested, and the growth was 112% (inactive). In the case of Cc1cccc(N2CCN(C3=C(Cl)C(=O)c4ncccc4C3=O)CC2)c1, the growth was -66.6% (active). COc1ccc(NC(=O)c2ccc(-c3ccccc3)cc2)c(C(N)=O)c1 was tested, and the growth was 109% (inactive). Cc1nn2c(-c3nc4cc(Cl)c(Cl)cc4[nH]3)c(-c3ccc(F)cc3)nc2s1 was tested, and the growth was 8.3% (active). In the case of CCCCOc1c(N)cc(Cl)cc1C(=O)OCCN(CC)CC, the growth was 112% (inactive). With CC(=O)Nc1c(I)c(NC(C)=O)c(I)c(C(=O)O)c1I the growth was 115% (inactive). ON=C(C1CCCCC1)C1CCCCC1 was tested, and the growth was 105% (inactive). In the case of CN(C)CCCOc1ccc(OCCCN(C)C)c2c1C(=O)c1ccccc1C2=O, the growth was -33.7% (active). With CCCCCCCCOC(=O)c1c(C)[nH]c(/C=C2\N=C(c3ccc[nH]3)C=C2OC)c1C the growth was -25.7% (active). With CN1CCN(CCNc2nc(-c3cccc(NS(=O)(=O)c4cccc5c(N(C)C)cccc45)c3)cs2)CC1 the growth was 42.9% (inactive). In the case of NNc1nc(-c2cccnc2)nc2c1sc(=S)n2-c1ccccc1, the growth was 115% (inactive). CC(C)Nc1ccc(Nc2ccc(NC(C)C)cc2)cc1 was tested, and the growth was -7.07% (active). COc1ccc2c(c1)c(-c1nonc1-c1c[nH]c3ccc(Br)cc13)cn2C was tested, and the growth was 52.4% (inactive). For C=CCSc1ccc2c(c1)C(N1CCNCC1)=Nc1ccccc1O2, the growth was 27.8% [8.25 µM] (inactive). For O=C(Oc1ccccc1)C(Br)C(Br)c1ccccc1 (stereo unspecified), the growth was 56.7% (inactive). O=C(Nc1cccc2c(O)c(N=Nc3ccc(S(=O)(=O)Nc4nccs4)cc3)cc(N=Nc3ccc(S(=O)(=O)Nc4nccs4)cc3)c12)C(Cl)Cl was tested, and the growth was 7.35% (active). For CS(=O)(=O)c1ccc(/C(=N/NC(N)=S)c2ccc(F)cc2)cc1, the growth was 88.2% (inactive). In the case of COc1ccc2c(c1)/C(=C\c1sc(=S)[nH]c1O)C(C(=O)O)=N2, the growth was 98.2% (inactive). In the case of COc1cccc(C(=O)N(c2ccc(F)c(F)c2)C(C(=O)NC(C)(C)C)c2cc3c(C)cc(C)cc3nc2Cl)c1 (stereo unspecified), the growth was 35.2% (inactive). For CC(=O)c1nc2ccccc2n1CCNC(N)=O, the growth was 60.8% (inactive). With Nc1ccccc1-c1ccn[nH]1 the growth was 101% (inactive). CNC(=O)c1cccnc1 was tested, and the growth was 106% (inactive). For Clc1nc(Cl)c2ncn(CC3(Cn4cnc5c(Cl)nc(Cl)nc54)COC3)c2n1, the growth was -60.7% (active). With CCOC(=N)CC(=O)Nc1cccc(C)c1Cl the growth was 90.8% (inactive). With COc1ccc(CC(C)=C(c2ccc(OCCN(C)C)cc2)c2ccc(OCCN(C)C)cc2)cc1 the growth was 68.3% (inactive). For Cc1ccc(N2CCN(C(C)C(N)=O)CC2)cc1 (stereo unspecified), the growth was 109% (inactive).
